Measurements as given in PubChem BioAssay AID720541 (National Center for Advancing Translational Sciences (NCATS), 2013).
The whole screen tested about 1,300 compounds, of which about 420 (32%) were called active. Not shown: some 32% with an inconclusive outcome. Some of the results follow. Values without a mark were called inactive. Calls come from the whole dose curve; as a rule, active = well fitted inhibition curve with a large enough effect; inconclusive = small, poorly fitted or top-dose-only effect; inactive = no such curve, though single readings can be large or run the other way.

These compounds were tested against C-terminal-binding protein 1 (Homo sapiens) (UniProt Q13363) (assay: qHTS for Inhibitors of the Phosphatase Activity of Eya2: Carboxyl-terminal binding protein (CtBP) Counterscreen for Cherry-picked Compounds). Conditions: purified protein-protein binding, AlphaScreen, 3 h; series mostly up to 46.1 µM; activity change, negative = inhibition: at the top concentration.
In short: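 AlphaScreen using 25 nM GST-E1A with 25 nM CtBP-6xHIS; compounds at 2.5 nM–46 uM final, 2 h at room temperature, then donor/acceptor beads (20 ug/mL) for 1 h in the dark. Signal normalized to E1A peptide inhibitor (maximum inhibition) and DMSO.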
% is set by controls: 0 for no effect and ±100 for the full control effect; potency is the fitted concentration of half-maximal effect.
Note: nearly all actives have a fitted effect of over 65% in size.

Row | SMILES | activity change, negative = inhibition [%] | Potency
1 | Cn1cc(SCC(=O)Nc2ccc3c(c2)OCCO3)c2ccccc21 | -8.28 | 
2 | O=C(NC(=S)Nc1ccccc1N1CCCCC1)c1ccco1 | -23 | 
3 | CC(C)Nc1nnc(SCC(=O)Nc2ccc3c(c2)C(=O)c2ccccc2C3=O)s1 |  | 5.36 µM (active)
4 | CCOCCCNC(=O)c1cc2sc(Cl)cc2n1CC | -5.54 | 
5 | CCNc1ccc2noc3c2c1C(=O)c1ccccc1-3 |  | 7.57 µM (active)
6 | C[C@](N)(Cc1ccc(O)c(O)c1)C(=O)O | 8.6 | 
7 | Cc1ccccc1N=C1NC(=O)/C(=C/c2cccn2C)S1 | -28 | 
8 | CCc1cc2c(=O)[nH]c(-c3ccccn3)nc2s1 |  | 1.9 µM (active)
9 | COc1cccc2c1C(=O)/C(=C/c1ccc(N(C)C)cc1)C2 |  | 4.78 µM (active)
10 | Cc1ccc(C(=O)Oc2ccc(N3C(=O)CCC3=O)c(C)c2)cc1 | -13.3 | 
11 | CC(=O)NC(c1ccc(Cl)cc1)c1ccc2cccnc2c1O (configuration not stated) |  | 1.9 µM (active)
12 | Cc1oc2cc([N+](=O)[O-])c(O)c([N+](=O)[O-])c2c1C(=O)c1ccc(Cl)cc1 |  | 16.9 µM (active)
13 | CN(C)c1ccc(N=Nc2ccnc3ccccc23)cc1 |  | 2.13 µM (active)
14 | CCOc1ccc2[nH]c3nc(SCC(=O)NC4CCCC4)nnc3c2c1 | 23.6 | 
15 | CCOC(=O)c1sc(NC(=O)CSc2nc(O)c(Cc3ccccc3)c(=O)[nH]2)nc1C |  | 16.9 µM (active)
16 | O=S(=O)(Nc1cccc(-c2cn3cccnc3n2)c1)c1ccccc1 |  | 4.26 µM (active)
17 | c1ccc2c(c1)nc(Nc1ccc(N3CCCCC3)cc1)c1nncn12 |  | 15.1 µM (active)
18 | COc1ccc(OC)c(NC(=O)CSc2nc(-c3ccccc3)cc(=O)[nH]2)c1 | -21.4 | 
19 | COc1ccc(Nc2cc3n(c(=O)n2)CCc2cc(OC)c(OC)cc2-3)c(C)c1 |  | 12 µM (active)
20 | Cn1c(=O)n(Cc2ccc(F)cc2)c(=O)c2c1nc1n2CCN1Cc1ccco1 |  | 10.7 µM (active)
21 | C=CCn1cccc(C(=O)Nc2ccc(N(C)C)cc2)c1=O | -23.2 | 
22 | O=C(Cn1c(C(=O)N2CCc3ccccc3C2)cc2sccc21)c1ccccc1 | -15.2 | 
23 | COc1ccc(C(=O)/C=C/Nc2ccc(S(=O)(=O)Nc3nc(C)cc(C)n3)cc2)cc1OC |  | 12 µM (active)
24 | O=C(CNC(=O)c1[nH]cnc1C(=O)N[C@@H](Cc1ccccc1)C(=O)OCc1ccccc1)OCc1ccccc1 | -4.09 | 

Row | SMILES | activity change, negative = inhibition [%] | Potency
25 | O=C(Oc1ccc(C(=S)N2CCOCC2)cc1)c1ccc(F)cc1 | 2.2 | 
26 | CC1CCC2C(=O)N(c3ccc(C(=O)Oc4cccc5cccnc45)cc3)C(=O)C2C1 (configuration not stated) |  | 6.01 µM (active)
27 | C=C(C)COc1ccc(-c2nc(N)nc(C)c2-c2ccc(OC)cc2)c(O)c1 |  | 6.01 µM (active)
28 | O=C(NCCC1=CCCCC1)c1[nH]c(C(F)(F)F)nc1-c1ccccc1 | -26.7 | 
29 | O=C(O)c1ccc2nc(-c3ccco3)c(-c3ccco3)nc2c1 |  | 7.57 µM (active)
30 | COc1ccc(Nc2nc(N)nc(CSC(=S)N3CCCCC3)n2)cc1 | -20.2 | 
31 | COc1ccc2c(c1)sc1nc(=O)ccn12 | -21.2 | 
32 | CS(=O)(=O)c1ccc(C(=O)Nc2nc(-c3ccco3)c(-c3ccco3)s2)cc1 |  | 13.5 µM (active)
33 | Cc1cc(C)c(C#N)c(Sc2nnnn2-c2ccccc2)n1 | 4.75 | 
34 | Cc1ccc(C(=O)Oc2ccc3ccc(=O)oc3c2)cc1 | -3.56 | 
35 | CCOC(=O)N1CCC(NC(=O)c2cc3c(-c4ccccc4F)nn(C)c3s2)CC1 | 6.05 | 
36 | CCOC(=O)/C(C#N)=C/c1ccc(OC(=O)c2ccccn2)cc1 |  | 7.57 µM (active)
37 | CCOC(=O)C(C)Sc1nc(-c2ccccn2)ncc1OC (configuration not stated) |  | 2.39 µM (active)
38 | COc1ccc(Nc2nnc(-c3ccc(C(N)=O)cc3)c3ccccc23)cc1 |  | 4.78 µM (active)
39 | Cc1cc(/C=C2\C(=N)N3N=C(CC(=O)N4CCOCC4)SC3=NC2=O)c(C)n1Cc1ccccc1 | -9.67 | 
40 | COc1ccc(-c2csc(-c3ccc(C(=O)O)cc3)n2)cc1 | -13.9 | 
41 | Fc1cccc(Cc2c(-c3ccco3)nc3ccc(Br)cn23)c1 | -28 | 
42 | Cn1c(N)c(C(=O)CSc2nnc(NC3CCCCC3)s2)c(=O)n(C)c1=O | -26.8 | 
43 | Cc1nnc2sc(SCC(=O)Nc3ccc(Br)cc3)nn2c1=O |  | 2.13 µM (active)
44 | Cc1ccc2cc(NC(=O)CC(CC(=O)O)c3ccccc3)ccc2n1 (configuration not stated) |  | 15.1 µM (active)
45 | Cc1ccccc1Nc1c(-c2ccccn2)nc2ccccn12 |  | 2.69 µM (active)
46 | CC(C)(C)C(=O)[C@H]1[C@H](c2ccccc2)[C@@]2(N=C(c3ccccc3)OC2=O)C2c3ccccc3C=NN21 (some centres not stated) | -22.7 | 
47 | COc1ccc2cc(C(=O)N3CCN(c4ccc(F)cc4)CC3)[nH]c2c1 | -1.7 | 
